The source of these data is PubChem BioAssay (NCATS).

Results filed as inconclusive are left out. A number with no mark means an inactive call. The call rests on the fitted dose curve; in most records, active means well fitted curve in either direction with a large enough effect (not every such curve was filed as active); inconclusive means small, poorly fitted or top-dose-only effect, or another doubt; inactive means flat fitted curve, though single readings scatter. Residues, ends and D or L forms follow the SMILES beside them.
On the % scale 0 is the no-effect control and ±100 the full control effect.

A short description of the assay: NFAT Signaling Pathway (AID 444). Conditions: Jurkat NFAT-bla M1, carbachol, beta-lactamase ratio, 5 h; at 7.69 µM (top of the series) unless noted. From the text: NCGC Assay Overview: The nuclear factor of activated T cells (NFAT) family of transcription factors has been found primarily in most immune system cells and some other non-immune cells. NFAT plays the immunomodulatory role, primarily in T-cell activation and differentiation. NFAT target genes are also involved in the regulation of apoptosis and differentiation in non-immune cell types. The NFAT sequence was engineered to the upstream of the ?-lactamase reporter gene and transfected into Jurkat cells with co-transfection of muscarinic receptor1 [provided by Invitrogen Corp]. When an extracellular stimulus, such as carbachol, binds to the GPCR M1 receptor, it stimulates a signaling cascade that activates NFAT response element and ?-lactamase expression by phosphorylating the NFAT binding protein. This cell based ?-lactamase reporter gene assay can accurately monitor any changes occurring along the NFAT pathway, and can be used for screening small molecule inhibitor or activator upon activation by carbachol EC50 concentration. A small molecular library were screened in a titration series resulting in AC50s (can be either IC50s or EC50s).
NCGC Assay Protocol Summary: The cells were prepared in RPMI 1640 medium containing 0.1% dialyzed FBS and 25 mM HEPES at 1.6 x 10^6cell/ml. The assay was performed in 1536-well plate format as follows: 5 ul of cell preparation 23 nl of compounds 1ul of carbachol (final concentration 1 uM) Briefly centrifuge the plates and incubate at 37 °C for 5 hours 1 ul of CCF4 dye mixture Incubate the plates at RT for 1 hour Read the plate in EnVision plate reader (Ex= 405nm, and Em1=460nm and Em2=530nm). The %Activity was determined from the ratio of 460nm/530nm. Data normalization and AC50 calculations were accomplished using GeneData software.
`Cc1cc(C)nc(SCCc2cccc[n+]2C)n1`: the activity change, negative = inhibition was -24.4%. Regarding `O=C1C(=O)c2ccccc2C(O)=C1C(C1=C(O)c2ccccc2C(=O)C1=O)c1ccc(Cl)cc1`, the activity change, negative = inhibition was -12.1%. Take `CNc1ncncc1-c1ccc(C(=O)N(C)C)cc1`: the activity change, negative = inhibition is 7.99%. `CN1CCN(c2ncc3nc(CCc4ccccc4)c(=O)n(CCC#N)c3n2)CC1`: the activity change, negative = inhibition was -8.66%. Turning to `Cc1cc(C(C)(C)C)c(OCCCN2CCOCC2)c(C(C)(C)C)c1`, the activity change, negative = inhibition is -12.7%. `O=c1c(-c2cccs2)nc2cnc(Oc3ccccc3)nc2n1C1CC1`: the activity change, negative = inhibition was 22.4%. For `O=C1c2cccc([N+](=O)[O-])c2C(=O)N1c1ncn[nH]1`, the activity change, negative = inhibition was 7.45%.

`Fc1cccc(CSc2ncnc3c2ncn3[C@H]2CCCS2)c1`: the activity change, negative = inhibition was -2.58%. With `Cc1ccc(SCN2CCCCC2)cc1` (tested in a mixture with another compound), the activity change, negative = inhibition is 16.7%. As to `NCCNC[C@H](O)CO`, the activity change, negative = inhibition is 7.58%. For the compound `COc1ccc(CCCC(=O)O)c(C)c1`, the activity change, negative = inhibition was -4.8%. Under `O=C(N/N=C\c1cccc(O)c1)c1ccncc1` stands -7.01%; under `Nc1ccccc1N=Nc1c(S(=O)(=O)O)cc2cc(S(=O)(=O)O)cc(O)c2c1O`, -1.89%; under `COc1ccc(Cc2ccc3[nH]c(=O)cc(C)c3c2)cc1S(=O)(=O)O`, 8.36%. Consider `Cc1ccc(S(=O)(=O)O[C@@H]2[C@H]([C@@H]3COC(C)(C)O3)O[C@H]3OC(C)(C)O[C@@H]32)cc1`, for which the activity change, negative = inhibition was 3.01%. With `O=C1NC(=O)[C@@](Cc2ccccc2)(c2cccnc2)N1`, the activity change, negative = inhibition was 9.84%. In the case of `O=C(O)c1cc2c(cc1S(=O)(=O)O)[C@H]1[C@@H]([C@H]3[C@H]2[C@@]2(Cl)C(Cl)=C(Cl)[C@]3(Cl)C2(Cl)Cl)[C@]2(Cl)C(Cl)=C(Cl)[C@@]1(Cl)C2(Cl)Cl`, the activity change, negative = inhibition is 0.12%. Consider `[O-][N+](CCO)(CCO)c1ncnc2nc[nH]c12`, for which the activity change, negative = inhibition is -3.2%.

Regarding `C[C@H](OP(=O)(O)O)[C@H](N)C(=O)O`, the activity change, negative = inhibition is 13.7%. Consider `c1cc2c(cc1C(N1CCNCC1)N1CCNCC1)OCO2`, for which the activity change, negative = inhibition is 8.42%. `NC[C@H](O)C1CCCCCCC1`: the activity change, negative = inhibition is 4.63% [at 38 µM]. For `Cn1c(=O)c2[nH]c(/N=N\N3CCN(CCO)CC3)nc2n(C)c1=O`, the activity change, negative = inhibition was 7.64%. Under `O=S(=O)(O)CCCc1cccc2ccccc12` stands 3.52%; under `C[C@H](CCC(=O)O)[C@H]1CC[C@@H]2[C@H]3[C@@H](C[C@@H](O)[C@]21C)[C@]1(C)CC[C@H](O)C[C@@H]1C[C@@H]3O`, 14.6%.

For the compound `C[C@@H](NC(=O)C1(N)CCCC1)C(=O)O` (HELM PEPTIDE1{[NC1(C(=O)[*:2])CCCC1].[dA]}$$$$V2.0), the activity change, negative = inhibition was 15.7%.

For the compound `O=C(Nc1ccc(-c2cn3ccccc3n2)cc1)c1cc(Br)ccc1O`, the activity change, negative = inhibition is 1.22%. Under `CC(C)=C[C@H]1[C@@H](COC(=O)c2ccccc2Cl)C1(C)C` stands 12.7%.

For `COc1ccc([C@@H](Nc2ncccn2)c2cc3c(cc2O)OCO3)cc1`, the activity change, negative = inhibition was 17.5%. Under `O=C(O)c1ccc(SSc2ccc(C(=O)O)cn2)nc1` stands 5.74%; under `C/C(=N/NC1=NCCN1)c1cn(C2=NCCN2)nc1C`, -15.6%; under `NNC(=O)CCSc1ccccc1`, 10.9%. As for `CN(C)Cc1cc(C(=O)O)cc(CN(C)C)c1O`, the activity change, negative = inhibition is 3.37%.

Take `C[C@@H](CS(=O)(=O)Cc1ccccc1)C(N)=O`: the activity change, negative = inhibition is 5.68%. For the compound `Cn1ccnc1C[C@@](C)(O)c1ccccc1`, the activity change, negative = inhibition is 2.18%.

`[O-][N+]1(CC[N+]2([O-])CCCCC2)CCCCC1`: the activity change, negative = inhibition is 2.18%. As for `N[C@@H](Cc1[nH]nc2ccccc12)C(=O)O`, the activity change, negative = inhibition is -12.5%. On to `OCCN(CO)CO`, for which the activity change, negative = inhibition was 13.5%.

With `Clc1nc(NCCc2ccccc2)c2ncn(-c3ccccc3)c2n1`, the activity change, negative = inhibition was -0.663%. In the case of `N#CCCn1c(=O)c(-c2ccc(F)cc2)nc2cnc(Oc3ccccc3)nc21`, the activity change, negative = inhibition was -6.96%.

Take `O=C(O)CCCSc1ccccc1`: the activity change, negative = inhibition was -1.05%.
